Reference: the supplement of paper PMC6555819

System: LXRb:RXRa (NR concentration 270 nM, RXRa partner concentration 90 nM)
Test: PBM binding z-score (relative to random genomic background probes); higher = stronger binding; sequences stand for … in GC…GCGATTGACAGCGTAGAATGAAGG
Procedure: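 Protein-binding microarray (Agilent 4x180K custom design, double-stranded 60-nt probes: 5' GC cap, 34-nt variable region, 24-nt constant primer region; full probe sequence given). Purified or IVT nuclear receptor:RXRα heterodimers (3:1 NR:RXRα, mostly 270:90 nM) or homodimers were incubated for 1 h in PBS with 2% milk and no ligand, then detected with Alexa488 antibodies. Fluorescence from o1-orientation probes (~5 replicates averaged) was converted to z-scores against 500 random hg19 background probes. Variable regions are seed direct-repeat (DR0–DR5) sites, all their single-nucleotide variants and half-site ablations.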

| Sequence | PBM binding z-score |
| --- | --- |
| CATACAGGGTCGGCTAGGCCAGAGTAGGGACGGC | -0.242 |
| CGTCAAAGGTCAGCAGGTCAGTGAAAGCGACGTG | 4.97 |
| ACGCGGAGGACAAAGGTCAGAGCTACGCCAGTGA | 3.19 |
| CGTCTAAGGTCATAGGAGGTCAGTGAAGACAGAT | 6.9 |
| TCTTGTAGATCAATAGAAGTTAAGAAAGTGCGCT | 0.436 |
| CGAACTAGGTCATCCAGGACCGTGAATACATTGA | 1.72 |
| ACTTACGGCTCAACGAGGTTATAGCACGCGTATA | 0.741 |
| GCTAGTTGGTCAGTAAAATGTCACACACCGGTCG | -0.14 |
| TCTAGTTGGTCACGGAGGACACACACGACGGGTA | 0.424 |
| GCTGCTAGGTCAACTGATGGTCAACTAAAGCTCG | 2.47 |
| TCTGCTAGGTCAACGATGGTCAGTTAATCTGCTA | 1.72 |
| CGAACAAGGTCATCCAGGACAGTGAATACATTGA | 4.67 |
| CCTTACGGGTCACGAGGTTGTAGCACGACGAGCG | 3.44 |
| ATATGTAGGTTAGGGTCAGTCAGAAAGTAGGGAA | 3 |
| TAGCCTAGGTCATTCAGGGGCCAGCATAGAAAGC | 3.03 |
| AATACAGGGTCACGAGGCCAGAGTAGGTACGAAT | 4.97 |
| CGTCCAAGGTCGAAGGTCAGTGAAGAGATGACGG | 2.62 |
| GCTGCGAGGTCAACTGATGGTCAGCTAAAGCTCG | 5.07 |
| ACTCGGATGACAAAGGTCAGAGCTACGCCAGTGA | 3.36 |
| ATCTCTAGGTTAAGATAGTTCAGTGAATGCAAAT | 3.33 |

| Sequence | PBM binding z-score |
| --- | --- |
| GATACAGGGTCGGCTAGAGGCCAGAGTATGGAAA | 0.129 |
| AGAATGAGGTTAAACGTAGATCAGGGAAGAAAGT | 2.42 |
| CCTAGTTGGTCAAGGTCACACCCGCTATAGGTAC | 3.5 |
| CTCGAAAGGTCGTGCTCAGATGAGTATACCAAAC | 3.44 |
| GCTAGTTGGTCAGTAAAAGGTGACACACCGGTCG | 0.263 |
| TCTATTAGTTGATTAGGGCAACCGAAACAGCGGA | 0.544 |
| TCTCGGAGGACACTAAAGGTCAGAGCTCGACATC | 3.73 |
| CGTACAAGGTCAAAGGTCAGTGAAGAGATGACGG | 6.66 |
| CACACTAGGTCACAGAGGTCAAAGTCCGTGCGTA | 6.24 |
| CCTAGTTGGTCAAGGTCACATACGCTATAGGTAC | 3.56 |
| TAGCCTAGGTCATTCAGGGGCCACTATAGAAAGC | 3.38 |
| GATACAGGGTCAGCTACAGGCCAGAGTATGGAAA | 2.51 |
| ATATGTAGGTTACATCCGGGTCATCCAGGCTATG | 2.76 |
| AAAACAGGGTCATCGTAGGCCAGAGTACGCACAG | 4.8 |
| AGAATGAGATTACCAAAGATCAGGGAAACGCTTG | -0.266 |
| CAAACTAGGTCACGAGAGGTCAAAGTCGAATGAC | 7.33 |
| ACTCGGTGGACAAAGGTCAGAGCTACGCCAGTGA | 2.99 |
| AGAATGAGGTCACCAAAGATCAGGGAAACGCTTG | 5.13 |
| TCTTGTAGATCAACAGGAGGTTAATAAAGATCGA | 1.49 |
| CAAACCAGGTCAAAGGTCAAAGTCGAGCCAACCA | 7.49 |
